Results from ChEMBL document CHEMBL1961873, “Compounds: GSK PKIS; Assays: Nanosyn kinase panel” (2012).
Several values for one entry are separate records, joined by “and”; a condition that tells them apart may be missing. Equal values may be shown once.

Target: Mitogen-activated protein kinase 3 (Homo sapiens) (UniProt P27361);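 note: values are mean percent inhibition of MAPK3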
Details: at 1 µM

Sequence of Mitogen-activated protein kinase 3 (Homo sapiens) (P27361 whole entry): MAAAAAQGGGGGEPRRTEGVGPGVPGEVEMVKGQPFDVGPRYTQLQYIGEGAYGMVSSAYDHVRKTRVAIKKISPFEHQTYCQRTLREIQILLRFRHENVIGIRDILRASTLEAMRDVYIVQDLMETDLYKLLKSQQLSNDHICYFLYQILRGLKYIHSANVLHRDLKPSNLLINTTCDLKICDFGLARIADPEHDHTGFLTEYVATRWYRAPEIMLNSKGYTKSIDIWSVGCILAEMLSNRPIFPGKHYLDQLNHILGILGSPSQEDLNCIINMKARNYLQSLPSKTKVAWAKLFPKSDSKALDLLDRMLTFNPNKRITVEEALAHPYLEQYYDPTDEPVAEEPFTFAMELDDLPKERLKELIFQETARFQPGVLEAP

Row | SMILES | inhibition
1 | O=C(O[C@H]1CN[C@H](C#Cc2cc3ncnc(Nc4ccc5c(cnn5Cc5ccccc5)c4)c3s2)C1)N1CCOCC1 | 1.75%
2 | Cn1c(-c2nonc2N)nc2cnccc21 | 3.9%
3 | Nc1ncnc2occ(-c3ccc(NC(=O)Nc4cc(C(F)(F)F)ccc4F)cc3)c12 | 2.88% and -1.29%
4 | O=C(Nc1n[nH]c2nnc(-c3cccnc3)cc12)C1CC1 | 0.8%
5 | COc1ccc2ncn(-c3cc(O[C@H](C)c4ccccc4C(F)(F)F)c(C(N)=O)s3)c2c1 | 0.26%
6 | CCOc1ccc2c(-c3ccnc(Nc4cc(OC)cc(C(F)(F)F)c4)n3)cnn2n1 | 2.27%
7 | c1ccc(-c2n[nH]cc2-c2ccnc(-c3ccc(OCCn4ccnc4)cc3)c2)nc1 | 1.75%
8 | CCN1CCC(C(=O)Nc2n[nH]c3nnc(-c4cccc(F)c4F)cc23)CC1 | -0.23%
9 | Nc1nonc1-c1nc2cnccc2n1C1CC1 | 4.99% and 3.59%
10 | O=C1Nc2ccccc2/C1=C1\CCc2cc(O)ccc21 | 4.54%
11 | NC(=O)c1ccc2c(-c3ccnc(NCCCO)n3)c(-c3ccc(F)cc3)nn2c1 | 8.87%
12 | NS(=O)(=O)c1ccc(N/N=C2\C(=O)Nc3cccc(CCc4ccncc4)c32)cc1 | -1.26%
13 | FC(F)(F)CNc1nccc(-c2cnn3ncccc23)n1 | 2.69%
14 | COc1ccc(-c2nn3ncccc3c2-c2ccnc(Nc3ccc(F)c(F)c3)n2)cc1 | 6.78%
15 | c1cnn2ncc(-c3ccnc(NCCCN4CCOCC4)n3)c2c1 | 0.61%
16 | COc1cc(Nc2ncc(-c3ccccc3)o2)cc(OC)c1 | 5.68%

Row | SMILES | inhibition
17 | CCS(=O)(=O)c1ccc(OC)c(Nc2ncc(-c3cccc(C(C)=O)c3)o2)c1 | 4.06%
18 | COC(=O)Nc1nc2ccc(Oc3ccc(NC(=O)Nc4cc(C(F)(F)F)ccc4F)cc3)cc2s1 | -0.75%
19 | COc1ccc(Nc2ncc(-c3ccccc3)o2)cc1OC | 1.29%
20 | NS(=O)(=O)c1cccc(N/C=C2\C(=O)Nc3ccccc32)c1 | 1.27%
21 | COc1cc(N2CCN(C(C)C)CC2)ccc1Nc1nc(Nc2cccc3ncccc23)c2cc[nH]c2n1 | 0.21%
22 | COc1cc(N2CCN(C(C)C)CC2)ccc1Nc1nc(Nc2cccc(F)c2C(=O)O)c2cc[nH]c2n1 | 5.94%
23 | CN1CCC(C(=O)Nc2n[nH]c3nc(-c4ccc(O)cc4)c(Br)cc23)CC1 | 6.59% and 1.2%
24 | O=C(O[C@H]1CN[C@H](C#Cc2cc3ncnc(Nc4ccc(OCc5cccc(F)c5)c(Cl)c4)c3s2)C1)N1CCOCC1 | 5.48%
25 | CN(C)CCNC(=O)Nc1ccc(N(C)c2ccnc(Nc3ccc(CS(C)(=O)=O)cc3)n2)cc1 | 1.29%
26 | NS(=O)(=O)c1ccc(N/N=C2\C(=O)Nc3ccc(C(=O)NCc4ccncc4)cc32)cc1 | 26.3%
27 | Fc1ccc(Nc2nccc(-c3c(-c4ccc(C(F)(F)F)cc4)nn4ncccc34)n2)cc1F | -0.07%
28 | CC1(C)CC(n2cnc(-c3ccc(F)cc3)c2-c2ccnc(N)n2)CC(C)(C)N1 | 1.92%
29 | Cc1c2ccc(N(C)c3ccnc(Nc4cccc(S(N)(=O)=O)c4)n3)cc2nn1C | 4.37%
30 | CN1CCC(n2cnc(-c3ccc(F)cc3)c2-c2ccnc(NCCO)n2)CC1 | 6.51%
31 | CS(=O)(=O)CCNCc1ccc(-c2ccc3ncnc(Nc4ccc(OCc5ccccc5)cc4)c3c2)o1 | 1.62%

Target: SRSF protein kinase 3 (Homo sapiens) (UniProt Q9UPE1);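 note: mean of replicate inhibition values against MSSK1 kinase, profiled within the GSK PKIS kinase inhibitor set screen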
Sequence (Q9UPE1 whole entry): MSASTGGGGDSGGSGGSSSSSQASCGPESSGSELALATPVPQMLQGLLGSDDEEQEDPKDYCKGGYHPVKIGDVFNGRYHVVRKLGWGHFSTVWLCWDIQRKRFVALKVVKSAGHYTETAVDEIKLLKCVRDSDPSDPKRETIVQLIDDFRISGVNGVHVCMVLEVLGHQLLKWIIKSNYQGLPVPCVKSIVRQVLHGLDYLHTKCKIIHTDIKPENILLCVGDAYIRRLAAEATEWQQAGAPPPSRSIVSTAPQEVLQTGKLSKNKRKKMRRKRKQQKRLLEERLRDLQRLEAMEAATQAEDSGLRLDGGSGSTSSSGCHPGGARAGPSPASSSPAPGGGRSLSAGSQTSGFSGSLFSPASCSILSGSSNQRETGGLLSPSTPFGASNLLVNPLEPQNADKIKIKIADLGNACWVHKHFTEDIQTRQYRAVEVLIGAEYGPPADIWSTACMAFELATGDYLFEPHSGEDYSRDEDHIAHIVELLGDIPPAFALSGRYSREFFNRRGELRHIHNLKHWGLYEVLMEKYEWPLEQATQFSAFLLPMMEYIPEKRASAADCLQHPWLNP
Details: at 0.1 µM

Row | SMILES | inhibition
32 | O=C(O[C@H]1CN[C@H](C#Cc2cc3ncnc(Nc4ccc5c(cnn5Cc5ccccc5)c4)c3s2)C1)N1CCOCC1 | -1.9%
33 | Cn1c(-c2nonc2N)nc2cnccc21 | -1.11%
34 | Nc1ncnc2occ(-c3ccc(NC(=O)Nc4cc(C(F)(F)F)ccc4F)cc3)c12 | 9.33% and 10.1%
35 | O=C(Nc1n[nH]c2nnc(-c3cccnc3)cc12)C1CC1 | -0.02%
36 | COc1ccc2ncn(-c3cc(O[C@H](C)c4ccccc4C(F)(F)F)c(C(N)=O)s3)c2c1 | -1.14%
37 | CCOc1ccc2c(-c3ccnc(Nc4cc(OC)cc(C(F)(F)F)c4)n3)cnn2n1 | -0.03%
38 | c1ccc(-c2n[nH]cc2-c2ccnc(-c3ccc(OCCn4ccnc4)cc3)c2)nc1 | -3.24%
39 | CCN1CCC(C(=O)Nc2n[nH]c3nnc(-c4cccc(F)c4F)cc23)CC1 | -0.64%
40 | Nc1nonc1-c1nc2cnccc2n1C1CC1 | -0.3% and -0.76%
41 | O=C1Nc2ccccc2/C1=C1\CCc2cc(O)ccc21 | 0.01%
42 | NC(=O)c1ccc2c(-c3ccnc(NCCCO)n3)c(-c3ccc(F)cc3)nn2c1 | 1.36%
43 | NS(=O)(=O)c1ccc(N/N=C2\C(=O)Nc3cccc(CCc4ccncc4)c32)cc1 | -1.55%
44 | FC(F)(F)CNc1nccc(-c2cnn3ncccc23)n1 | -4.16%
45 | COc1ccc(-c2nn3ncccc3c2-c2ccnc(Nc3ccc(F)c(F)c3)n2)cc1 | -0.12%
46 | c1cnn2ncc(-c3ccnc(NCCCN4CCOCC4)n3)c2c1 | -0.52%
47 | COc1cc(Nc2ncc(-c3ccccc3)o2)cc(OC)c1 | -1.19%

Row | SMILES | inhibition
48 | CCS(=O)(=O)c1ccc(OC)c(Nc2ncc(-c3cccc(C(C)=O)c3)o2)c1 | 0.96%
49 | COC(=O)Nc1nc2ccc(Oc3ccc(NC(=O)Nc4cc(C(F)(F)F)ccc4F)cc3)cc2s1 | 0.81%
50 | COc1ccc(Nc2ncc(-c3ccccc3)o2)cc1OC | -1.82%
51 | NS(=O)(=O)c1cccc(N/C=C2\C(=O)Nc3ccccc32)c1 | -0.21%
52 | COc1cc(N2CCN(C(C)C)CC2)ccc1Nc1nc(Nc2cccc3ncccc23)c2cc[nH]c2n1 | -0.27%
53 | COc1cc(N2CCN(C(C)C)CC2)ccc1Nc1nc(Nc2cccc(F)c2C(=O)O)c2cc[nH]c2n1 | -1.11%
54 | CN1CCC(C(=O)Nc2n[nH]c3nc(-c4ccc(O)cc4)c(Br)cc23)CC1 | -1.97% and -1.1%
55 | O=C(O[C@H]1CN[C@H](C#Cc2cc3ncnc(Nc4ccc(OCc5cccc(F)c5)c(Cl)c4)c3s2)C1)N1CCOCC1 | -1.6%
56 | CN(C)CCNC(=O)Nc1ccc(N(C)c2ccnc(Nc3ccc(CS(C)(=O)=O)cc3)n2)cc1 | 1.45%
57 | NS(=O)(=O)c1ccc(N/N=C2\C(=O)Nc3ccc(C(=O)NCc4ccncc4)cc32)cc1 | -1.39%
58 | Fc1ccc(Nc2nccc(-c3c(-c4ccc(C(F)(F)F)cc4)nn4ncccc34)n2)cc1F | 0.64%
59 | CC1(C)CC(n2cnc(-c3ccc(F)cc3)c2-c2ccnc(N)n2)CC(C)(C)N1 | -0.06%
60 | Cc1c2ccc(N(C)c3ccnc(Nc4cccc(S(N)(=O)=O)c4)n3)cc2nn1C | -0.02%
61 | CN1CCC(n2cnc(-c3ccc(F)cc3)c2-c2ccnc(NCCO)n2)CC1 | -0.9%
62 | CS(=O)(=O)CCNCc1ccc(-c2ccc3ncnc(Nc4ccc(OCc5ccccc5)cc4)c3c2)o1 | -0.49%
